VP16 counter – VP16 counterscreen qHTS for inhibitors of ROR gamma transcriptional activity. Drosophila S2 Gal4-VP16 UAS-luciferase, luminescence, 20 h. Potency, µM (highest dose often 53.6 µM), hits mostly inhibitors. 3.5% of 310,000 active. AID 2546, 2010;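 also: Gal4-VP16 expression switched on by copper sulfate through the metallothionein promoter; nearly all actives have a fitted effect of over 50% in size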
PKM2 activator – qHTS Assay for Activators of Human Muscle isoform 2 Pyruvate Kinase; Pyruvate kinase PKM (Homo sapiens), P14618; purified PKM2, Kinase-Glo ATP luminescence, activation; response scale: 0% is enzyme alone, no compound; Potency, µM (doses to about 57.5 µM), most hits filed as activators; 0.34% of 260,000 active; AID 1631, 2009; also: nearly all actives have a fitted effect of over 55% in size
Target sequence (P14618 whole entry, looked up, canonical isoform): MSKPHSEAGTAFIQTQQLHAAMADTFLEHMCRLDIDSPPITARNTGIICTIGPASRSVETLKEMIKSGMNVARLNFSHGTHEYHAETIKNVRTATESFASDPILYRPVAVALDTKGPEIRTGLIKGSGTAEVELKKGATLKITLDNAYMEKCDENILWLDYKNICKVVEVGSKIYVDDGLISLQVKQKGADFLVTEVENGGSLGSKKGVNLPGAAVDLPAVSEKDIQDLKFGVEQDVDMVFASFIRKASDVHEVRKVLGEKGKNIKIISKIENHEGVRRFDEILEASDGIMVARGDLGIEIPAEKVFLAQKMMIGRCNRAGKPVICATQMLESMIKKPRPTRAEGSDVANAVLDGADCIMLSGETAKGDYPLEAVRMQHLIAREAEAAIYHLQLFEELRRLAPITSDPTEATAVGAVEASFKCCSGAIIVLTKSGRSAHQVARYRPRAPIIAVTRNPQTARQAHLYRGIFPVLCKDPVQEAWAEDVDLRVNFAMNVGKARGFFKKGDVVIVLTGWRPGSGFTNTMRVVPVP
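ATP formation by purified human PK-M2, quantified via coupled luciferase luminescence after 1 h at room temperature with 0.1 mM ADP and 0.5 mM PEP final.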
CtBP-E1A inh – qHTS Assay for Inhibitors of the CtBP/E1A Interaction; 0.49% of 340,000 active; CtBP / adenovirus E1A interaction (AlphaScreen); activity change, % (test concentration not listed); AlphaScreen GST-E1A/His-CtBP binding, 1536-well; stronger effect = lower value; AID 651724, 2012; in the data active = activity change below about -65%; inconclusive = mostly about -30% to -63%
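Steps: dispense buffer (Tris pH 8.0, NaCl 300 mM, TCEP 1 mM, BSA, Tween 20); add 5X protein mix (GST-E1A, His-CtBP, 125 nM each); pin 23 nL compound; 2 h at 37 °C, dark; add 5X beads (50 ug/mL); 1 h; read.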
Six1-Eya2 inh – qHTS Assay for Inhibitors of the Six1/Eya2 Interaction | AlphaScreen GST-Six1/His-Eya2 binding, biochemical; stronger effect = lower value | 0.56% of 360,000 active | AID 651725, 2012 | Homeobox protein SIX1 (Homo sapiens) + Protein phosphatase EYA2 (Homo sapiens), … | activity change, % (no concentration beside the values); in the data active = activity change below about -65%; inconclusive = mostly about -30% to -63%
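Six1/Eya2 binding was read as AlphaScreen signal after compounds were pinned into GST-Six1 plus His-tagged Eya2 (5X stock 250/500 nM) in pH 8.0 Tris/NaCl/TCEP buffer, beads added, then incubated 1 h, 37 C, dark.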
RORg inh – qHTS for inhibitors of ROR gamma transcriptional activity. Potency, µM (titrated, usually from 53.6 µM), hits mostly inhibitors. Drosophila S2 Gal4-RORgamma UAS-luciferase reporter, 20 h. Nuclear receptor ROR-gamma (Mus musculus), P51450. 5.4% of 310,000 active; also: nearly all actives have a fitted effect of over 60% in size
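In this cell-based reporter format, copper sulfate (700 uM final) drives Gal4–ROR gamma fusion expression from a metallothionein promoter in Drosophila Schneider cells; compounds preincubated 1 hr, reporter read after 20 hr at ambient temperature.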
A number is an active result; . = inactive; ? = inconclusive; / = no result given; [ ] = remark or other dose. Only some compounds are listed: those with a hit (about 5.6% of all), similar ones and a draw of the others. Unless noted, calls follow the shape of the dose curve; as a rule, active = well fitted curve in the direction sought with a large enough effect; inconclusive = small, poorly fitted or top-dose-only effect, or another doubt; inactive = no such curve, though single readings can be large; an effect the other way counts as inactive or inconclusive.

SMILES	VP16 counter	PKM2 activator	CtBP-E1A inh	Six1-Eya2 inh	RORg inh
Cc1ccc(C)c(OCc2nnc(N)s2)c1	.	.	.	.	13µM
COc1cc(Cl)ccc1NC(=S)N(CCN(C)C)C(C)c1ccncc1 (stereo not drawn)	.	.	/	.	.
CCN1CCN(CCNC(=O)c2ccc(/C=C3/Sc4ccccc4N(Cc4cccc(Cl)c4)C3=O)cc2)CC1	?	.	.	.	.
O=c1c2ccccc2[nH]c(=S)n1CCN1CCCCC1	.	.	.	.	.
Cc1ccc(NC(=O)CN(C)C(=O)CSc2ncc(C(F)(F)F)cc2Cl)cc1	.	.	.	.	.[10 µM]
O=C1CSC(=S)N1c1cccc(O)c1	.	/	.	.	13µM
COc1cnc(-c2ccccn2)nc1Oc1cccc(Cl)c1	16µM	.	?	?	2.8µM
CNNC(=O)C(=O)NNS(=O)(=O)c1ccccc1	.	.	/	.	.
O=C(NCC1CCCO1)C1CCCN(S(=O)(=O)c2cc(Cl)ccc2Cl)C1 (stereo not drawn)	.	.	.	.	.
CCC[C@@H]1C[C@@]1(CCC)C(NC(=O)c1ccccc1)c1cccc(Cl)c1 (stereo partly drawn)	.	.	/	/	.
Cc1ccc(-c2nc3ccccc3n2C)o1	?	.	.	.	11.2µM
O=C(Nc1ccc(Cl)cc1)c1cc2c(cc1O)[nH]c1ccccc12	17.8µM	.	.	.	.
COc1ccc(-n2c(SCC(=O)NCC3CCCO3)nc3ccccc32)cc1 (stereo not drawn)	.	.	.	.	?
CN(C(=O)COC(=O)c1ccc(S(=O)(=O)N2CCOCC2)cc1)c1ccccc1	/	/	.	.	/
CN(C)c1ccc(N=Nc2ccc3ncccc3c2)cc1	/	/	.	?	/
COc1ccc(C(CC(=O)c2ccc(O)cc2)S(=O)(=O)c2ccc(C)cc2)cc1 (stereo not drawn)	10µM	.	.	.	1.8µM
CN(C)Cc1ccccc1COc1ccccc1	.	.	.	.	.
Cc1cccc(C)c1N=C1NN=C(c2ccccc2F)CS1	10µM	.	.	.	7.9µM
O=C(NC(=S)Nc1cccc([N+](=O)[O-])c1)C1CCCCC1	?	.	.	.	10µM
Cc1c(NC(=O)COc2cccc(Cl)c2Cl)c(=O)n(-c2ccccc2)n1C	/	/	.	.	/
Cc1ccc(C(=O)OC(C)CN2C(C)CCCC2C)cc1 (stereo not drawn)	.	/	.	.	.
CCOc1cc(/C=C2\C(=O)N(c3ccc(C(N)=O)cc3)N=C2C)ccc1OC(=O)c1cccs1	.	.	.	.	.
CC1CC(C)(C)NC(=S)N1CCCC(=O)N1CCN(c2ccccc2F)CC1 (stereo not drawn)	?	.	.	.	14.1µM
COc1ccc(NC(=S)NCc2ccc(F)cc2)cc1	?	/	/	.	7.9µM
CCn1c(-c2ccc(N(C)C)cc2)nc2ccccc21	?	.	.	.	6.3µM
SMILES	VP16 counter	PKM2 activator	CtBP-E1A inh	Six1-Eya2 inh	RORg inh
Cc1[nH]n(C2=NCCS2)c(=O)c1N=Nc1cccc(C(F)(F)F)c1	0.63µM	.	.	.	0.28µM
COc1ccc(N2CCc3c(C)nc4c(OC)cccc4c32)cc1	.	.	.	.	20µM
NCCCCCc1nnc(SCc2cccc(Cl)c2)o1	2.8µM	.	.	.	5.6µM
O=C(Nc1ccccn1)C1(c2ccccc2)CCCC1	20µM	.	.	.	.
CCOC(=O)CC(=O)CSc1ncnc2c1nnn2-c1ccc(OC)cc1	.	.	.	.	8.91µM
O=C(CC[C@H]1O[C@@H](n2ccc(=O)[nH]c2=O)[C@H](O)[C@@H]1O)NCCCc1ccccc1	/	/	.	.	/
c1ccc(-c2nc(N3CCCCCC3)c3ccccc3n2)nc1	2.51µM	.	-72.8	-75.2	1.12µM
CC1=CC(C)(C)n2c(O)c(C3=NC(=S)NC3=O)c3cc(OC(=O)c4cccc5ccccc45)cc1c32	.	.	.	.	.
CCC(=O)Nc1cccc(-c2ccc(N3CCN(C)CC3)nn2)c1	?	/	/	.	14.1µM
COc1cccc(C(=O)NN2CCOCC2)c1	/	/	/	.	/
Cc1ccccc1NC(=S)Nc1cccc2cnccc12	.	/	.	.	10µM
CC1([N+](=O)[O-])COC2(CCCCC2)OC1	/	/	.	.	/
Cc1ccc2nc(-c3ccc(NS(C)(=O)=O)cc3)cc(-c3ccccc3)c2c1	22µM	.	.	.	?
Cc1cccnc1CN1CCN(Cc2nc(C(c3ccccc3)c3ccccc3)no2)CC1	.	.	.	.	11.2µM
CN(C)CC/C=C1\c2ccccc2COc2ccc(CC(=O)O)cc21	.	/	/	/	.[10 µM]
Cc1cc(SC#N)cc(C)c1NC(=O)CCl	5.01µM	.	.	.	3.55µM
CN(Cc1nc2ccccc2n1C)c1ccccc1	?	.	.	.	11µM
CC1(C)Cc2c(sc3ncnc(NNC(=S)NCc4ccccc4)c23)CO1	3.2µM	.	/	.	2.2µM
Cc1cc(C(=O)NN)c(Cl)cc1Cl	.	.	.	.	.
NS(=O)(=O)c1ccc(N2CCN(C(=O)c3ccco3)CC2)nc1	/	/	/	.	/
O=S(=O)(O)c1cc(O)c2c(O)c(N=Nc3cc(Cl)ccc3O)c(S(=O)(=O)O)cc2c1	?	/	-95	-75	?
COC(=O)/C=C/S(=O)(=O)c1ccc(NC(C)=O)cc1	5µM	.	.	.	5µM
CCOC(=O)c1nnn(-c2ccc([N+](=O)[O-])cc2[N+](=O)[O-])c1C	?	.	-65.6	.	7.08µM
O=C(Nc1ccc(F)c(Cl)c1)c1cc(C2CCCCN2C(=O)c2cccs2)on1 (stereo not drawn)	/	/	.	.	/
CCCc1ccc(Oc2coc3cc(OCC(=O)Nc4ccccc4C)ccc3c2=O)cc1	?	.	.	.	?
SMILES	VP16 counter	PKM2 activator	CtBP-E1A inh	Six1-Eya2 inh	RORg inh
COc1cc(CCC(C)=O)ccc1OC(=O)c1c(F)cccc1Cl	.	.	.	.	.
Cc1c(Cl)cccc1NC(=O)CCN1C(=O)C2CC=CCC2C1=O (stereo not drawn)	.	.	.	.	.
Cc1[nH]nc(-c2ccc(OCc3cnn(-c4ccccc4)c3)cc2O)c1Oc1ccccc1F	10µM	.	.	.	6.31µM
Nc1ccccc1SCc1cn2ccccc2n1	?	.	.	.	?
O=C(NCc1cccnc1)/C(=C\c1ccc(-c2ccc(Br)cc2)o1)S(=O)(=O)c1ccccc1	?	.	.	.	?
COc1ccc(C(=O)NC(=S)Nc2ccc(CN3CCOCC3)cc2)cc1OC	.	.	/	.	?
COc1ccccc1Nc1nc(-c2sc(NC(=O)C(C)(C)C)nc2C)cs1	6.31µM	.	.	.	?

Bioassay records as filed in PubChem BioAssay.
